Reference: PubChem BioAssay
Where “and” joins values, the source holds several entries; their conditions need not be identical. Equal entries are not always repeated. Results filed as inconclusive are left out. Calls of active or inactive are those of the source. Unless noted, no stated cut-off is given here; in the data, active means inhibition above about 80%; inactive means the rest.

Key:
[1] = growth inhibition of DIPG glioma cells, dose response, cell-based, SU-DIPG-XIII, MIPE5.0, CellTiter-Glo, qHTS (AID 1347064; cut-off not given, nearly all actives have AC50 up to about 23 µM;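 on AC50: cells exposed to compound for 48 hours before the viability read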); conditions: SU-DIPG-XIII viability, CellTiter-Glo ATP luminescence
[2] = viability loss in pontine glioma line – cell-based, SU-DIPG-XXV, MIPE5.0, CellTiter-Glo, qHTS, dose response (AID 1347065; cut-off not given, nearly all actives have AC50 up to about 26 µM;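 further: cells exposed to compound for 48 hours before ATP readout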); conditions: CellTiter-Glo ATP luminescence
[3] = SU-DIPG-XXV glioma cell viability, MIPE5.0 library, qHTS (AID 1347068; cut-off not given, nearly all actives have IC50 up to about 30 µM)
[4] = JHH-DIPG-1 glioma cell viability, MIPE5.0 library, CellTiter-Glo luminescence, qHTS (AID 1347067; cut-off not given, nearly all actives have AC50 up to about 26 µM;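 further: cells exposed to compound for 48 hours before readout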); conditions: JHH-DIPG-1 glioma viability, CellTiter-Glo ATP luminescence
[5] = sensitizers of A549 cells to miR-34 induction, primary screen, imaging, A549 dox-inducible miR-34, nuclei and caspase counts (AID 1347080;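 active means compounds whose cell count with miR-34 switched on is under 0.7 times the count with it off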); conditions: A549 miR-34 inducible, Hoechst nuclei count, 48 h
[6] = survival rescue of mitochondrial mutant cells in low glucose, primary screen, MELAS cybrids, Rieske KO mouse fibroblasts, CellTiter-Glo (AID 1508586;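 active means mean z-score across replicates of 1.96 or higher in either the MELAS or the Rieske mutant cell line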;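 further: z relative to plate mean and SD of compound and empty wells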)
[7] = SU-DIPG-VI glioma cell viability, MIPE4.0 library, CellTiter-Glo luminescence, qHTS (AID 1347066; cut-off not given, nearly all actives have AC50 up to about 30 µM;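 further: cells exposed to compound for 48 hours before readout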); conditions: CellTiter-Glo ATP luminescence
[8] = LFS_MB_P medulloblastoma growth inhibition, cell-based, chromothripsis tumors, cisplatin or BGB combos (AID 1671449); conditions: LFS_MB_P medulloblastoma cells;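 further: cells exposed for 96 hours; 0% = vehicle DMSO and 100% = killing by high DMSO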
[9] = HDN33 neuroblastoma growth inhibition, cell-based, chromothripsis tumors, cisplatin or BGB combos (AID 1671450); conditions: HDN33 neuroblastoma cells, stronger effect = higher value;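 further: cells exposed to compound for four days; 0% = vehicle DMSO and 100% = cell killing by high DMSO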
[10] = ICB984 medulloblastoma cell growth inhibition, synergistic combos for chromothripsis tumors, cisplatin or BGB combos (AID 1671451; call rule not given here;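 further: cells exposed for 96 hours before readout; 0% = vehicle DMSO and 100% = killing by high DMSO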); conditions: ICB984 medulloblastoma cells, drug combinations, stronger effect = higher value
[11] = LFS_MB_1R medulloblastoma cell growth inhibition, synergistic combos for chromothripsis tumors, cisplatin or BGB combos (AID 1671452); conditions: LFS_MB_1R medulloblastoma cells, stronger effect = higher value;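 further: cells exposed for 96 hours before readout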
[12] = HTB85 osteosarcoma cell growth inhibition, synergistic combos for chromothripsis tumors, BGB or cisplatin IC20 combos (AID 1671453); conditions: HTB85 osteosarcoma cells, drug combinations, stronger effect = higher value;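 further: cells exposed for 96 hours before readout; 0% = vehicle DMSO and 100% = high DMSO killing control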
[13] = CRL2098 osteosarcoma cell growth inhibition, synergistic combos for chromothripsis tumors, BGB or cisplatin IC20 combos (AID 1671454); conditions: CRL2098 osteosarcoma cells, drug combinations, stronger effect = higher value;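 further: cells exposed for 96 h before readout; 0% = vehicle DMSO and 100% = killing by high DMSO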
[14] = HD-MB03 medulloblastoma cell growth inhibition, synergistic combos for chromothripsis tumors, BGB or cisplatin IC20 combos (AID 1671455; in the data active means inhibition above about 83%;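 further: 0% = vehicle DMSO and 100% = high DMSO as cytotoxic control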); conditions: HD-MB03 medulloblastoma cells, stronger effect = higher value
[15] = UWB1.289 ovarian carcinoma cell growth inhibition, synergistic combos for chromothripsis tumors, BGB or cisplatin combos (AID 1671456); conditions: UWB1.289 ovarian carcinoma cells, stronger effect = higher value;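 further: cells exposed to compound for four days; 0% = vehicle DMSO and 100% = killing by high DMSO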
[16] = LFS_MB_2R medulloblastoma cell growth inhibition, synergistic combos for chromothripsis tumors, cisplatin combos (AID 1671457); conditions: LFS_MB_2R medulloblastoma cells, stronger effect = higher value;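 further: cells exposed to compound for four days before readout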
[17] = MDA-MB-436 breast carcinoma cell growth inhibition, synergistic combos for chromothripsis tumors, BGB or cisplatin combos (AID 1671458; call rule not given here;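 further: cells exposed for 96 hours; 0% = vehicle DMSO and 100% = killing by high DMSO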); conditions: MDA-MB-436 breast carcinoma growth inhibition, drug combinations, stronger effect = higher value
[18] = UWB1.289_BRCA1 ovarian cancer growth, cell-based, BGB or cisplatin combinations (AID 1671459); conditions: UWB1.289 BRCA1 ovarian carcinoma, drug combinations, stronger effect = higher value
[19] = human astrocyte viability loss, single and combined drugs, cytotoxicity control for chromothriptic childhood tumor combination screen, cell-based, BGB or cisplatin IC20 combos (AID 1671460); conditions: Human astrocytes, drug combinations, stronger effect = higher value;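 further: cells exposed to compounds for 96 hours before viability readout; 0% = vehicle and 100% = killing control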
[20] = growth inhibition of BT084 medulloblastoma cells, cell-based, ICGC_MB145, cisplatin and BGB IC40 combos (AID 1671461); conditions: drug combinations, stronger effect = higher value;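 further: cells exposed to drugs for 96 hours; 0% = vehicle DMSO and 100% = high DMSO full killing control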
[21] = growth inhibition of RCMB18 medulloblastoma cells, cell-based, cisplatin and BGB IC40 combos (AID 1671462); conditions: stronger effect = higher value;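 further: cells exposed to compound for four days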
[22] = growth inhibition of CRL1545 osteosarcoma cells, cell-based, cisplatin and BGB IC20 combos (AID 1671464); conditions: stronger effect = higher value;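 further: cells exposed to compound for 96 hours before readout; 0% = vehicle DMSO and 100% = high DMSO killing control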
[23] = stronger effect = lower value, cell number ratio, induced over uninduced
[24] = measured here: relative caspase fold change +Dox/-Dox
[25] = measured here: total cells with miR-34 induction, stronger effect = lower value
[26] = measured here: total cells without miR-34 induction
[27] = MELAS cybrid survival, CellTiter-Glo 48 h, stronger effect = higher value
[28] = Rieske KO mouse fibroblast survival, CellTiter-Glo 72 h
[29] = measured here: combination with BGB IC40, at 0.05 µM
[30] = measured here: with BGB IC20 combination, at 0.5 µM
[31] = measured here: with cisplatin IC20 combination, at 0.5 µM
[32] = measured here: combination with cisplatin, at 0.5 µM
[33] = measured here: combination with cisplatin, at 5 µM

SMILES: NCc1ccc(OCCCc2sc(-c3ccc4c(c3)/C(=N/Nc3nc5ccccc5s3)CCC4)nc2C(=O)O)cc1
- outcome [1]: inactive
- outcome [2]: inactive
- outcome [3]: inactive

SMILES: CN(C)C(=O)c1cc2cnc(Nc3ccc(N4CCNCC4)cn3)nc2n1C1CCCC1
- outcome [1]: inactive
- outcome [2]: inactive
- outcome [4]: inactive
- outcome [3]: inactive
- fold change [5, 23]: 1 (inactive)
- fold change [5, 24]: 0.436
- cell count [5, 25]: 5240
- cell count [5, 26]: 5220
- z-score [6, 27]: -0.462 (inactive)
- z-score [6, 28]: -0.582

SMILES: Cc1c(-c2ccc(-c3ccccc3F)cc2)nc2ccc(F)cc2c1C(=O)O
- outcome [1]: inactive
- outcome [4]: inactive

SMILES: COc1cccc([C@@H](C)NCCCc2ccccc2Cl)c1
- outcome [1]: inactive
- outcome [7]: inactive
- outcome [4]: inactive
- outcome [3]: inactive

SMILES: Nc1ncnc2c1nc(Cl)n2[C@@H]1O[C@H](CO)[C@@H](O)[C@H]1O
- AC50 [1]: 16.6 µM (active)
- AC50 [7]: 23.5 µM (active)
- outcome [3]: inactive

SMILES: CCCS(=O)(=O)Nc1ccc(F)c(C(=O)c2c[nH]c3ncc(Cl)cc23)c1F
- outcome [1]: inactive
- outcome [7]: inactive
- outcome [3]: inactive
- fold change [5, 23]: 0.766 (inactive)
- fold change [5, 24]: 1.15
- cell count [5, 25]: 4220
- cell count [5, 26]: 5520
- z-score [6, 27]: -0.49 (inactive)
- z-score [6, 28]: 0.575

SMILES: Nc1ccn([C@@H]2C(F)=C(CO)[C@@H](O)[C@H]2O)c(=O)n1
- outcome [1]: inactive
- outcome [4]: inactive
- outcome [3]: inactive

SMILES: COC1CCN(C(=O)c2cc(Cc3n[nH]c(=O)c4ccccc34)ccc2F)CC1
- outcome [1]: inactive
- outcome [2]: inactive
- outcome [4]: inactive
- outcome [3]: inactive
- fold change [5, 23]: 0.934 (inactive)
- fold change [5, 24]: 0.846
- cell count [5, 25]: 6330
- cell count [5, 26]: 6780
- z-score [6, 27]: -0.18 (inactive)
- z-score [6, 28]: -0.126
- inhibition ([8]; at 0.5 µM, stronger effect = higher value): -12.1% (inactive) and -16.1% (inactive)
- inhibition ([8]; measured here: combination with BGB IC20, at 0.005 µM): -30.7% and -15.3%
- inhibition ([8]; measured here: combination with BGB IC40, at 0.005 µM): -38.1% and -33.1%
- inhibition [8, 29]: -30.5% and -42.3%
- inhibition ([8]; measured here: combination with cisplatin, at 0.5 µM, stronger effect = higher value): -37.8% and -19.2%
- inhibition ([8]; measured here: combination with cisplatin, at 5 µM, stronger effect = higher value): -40.5% and -57.1%
- inhibition ([9]; BGB combo, at 5 µM): -13.6% and 13.4%
- inhibition ([9]; at 0.5 µM): -10.1% (inactive) and -7.74% (inactive)
- inhibition ([9]; cisplatin combo, at 5 µM): 23.9% and 26%
- inhibition [9, 30]: -20.4% and -10.8%
- inhibition [9, 31]: 5.53% and -9.06%
- inhibition ([9]; single agent, at 5 µM): 14.4% and 38.9%
- inhibition ([10]; BGB IC20 combo, at 0.005 µM): -4.23% and -19.5%
- inhibition ([10]; BGB IC40 combo, at 0.005 µM): -0.687% and -29.1%
- inhibition ([10]; BGB IC40 combo, at 0.05 µM): -13.2% and -21.3%
- inhibition ([10]; at 0.5 µM): -24.6% (inactive) and -24.2% (inactive)
- inhibition ([10]; cisplatin combo, at 0.05 µM): -19% and -25.6%
- inhibition ([10]; cisplatin combo, at 0.5 µM): -40.6% and -12.4%
- inhibition ([10]; cisplatin combo, at 5 µM): -8.06% and -25.7%
- inhibition ([10]; measured here: 5 uM single agent, at 5 µM): 0.595% and -12.2%
- inhibition ([11]; at 0.5 µM): -26.2% (inactive) and -13.9% (inactive)
- inhibition [11, 29]: -15.2% and -8.03%
- inhibition [11, 32]: -30.2% and -13%
- inhibition [11, 33]: -19.4% and -3.56%
- inhibition ([12]; at 0.5 µM): -11.4% (inactive) and 6.36% (inactive)
- inhibition ([12]; measured here: with BGB IC20, at 0.5 µM): -12.2% and -3.86%
- inhibition ([12]; measured here: with BGB IC20, at 5 µM): 12.4% and 5.4%
- inhibition ([12]; measured here: with cisplatin IC20, at 0.5 µM): -10.7% and 2.43%
- inhibition ([12]; measured here: with cisplatin IC20, at 5 µM): 15.8% and -12.3%
- inhibition ([12]; single agent, at 5 µM): 16.7% and 8.18%
- inhibition ([13]; at 0.5 µM): -48.1% (inactive) and -65.8% (inactive)
- inhibition ([13]; measured here: combination with BGB at IC20, at 0.5 µM): -70.3% and -24.2%
- inhibition ([13]; measured here: combination with cisplatin at IC20, at 0.5 µM): -35.2% and -114%
- inhibition ([14]; at 0.5 µM): -3.93% (inactive) and -2.04% (inactive)
- inhibition ([14]; measured here: combo with BGB at IC20, at 0.5 µM): -9.33% and -8.78%
- inhibition ([14]; measured here: combo with cisplatin at IC20, at 0.5 µM): 4.14% and 1.92%
- inhibition ([15]; at 0.5 µM): -6.03% (inactive) and 1.25% (inactive)
- inhibition ([15]; measured here: inhibition with BGB combination, at 0.05 µM): -33.1% and -12.4%
- inhibition ([15]; measured here: inhibition with cisplatin combination, at 0.05 µM): -15.7% and -19.5%
- inhibition ([16]; at 0.5 µM): -18.3% (inactive) and -16.9% (inactive)
- inhibition [16, 32]: -12.3% and -23.2%
- inhibition [16, 33]: -8.19% and -16.7%
- inhibition ([17]; at 0.5 µM): -6.48% (inactive) and 5.83% (inactive)
- inhibition ([17]; measured here: BGB combination, at 0.5 µM): -20.6% and -13.1%
- inhibition ([17]; measured here: BGB combination, at 5 µM): -22% and -12.5%
- inhibition ([17]; measured here: cisplatin combination, at 0.5 µM): -7.18% and 13.4%
- inhibition ([17]; measured here: cisplatin combination, at 5 µM): 19.7% and 25.3%
- inhibition ([18]; BGB combination, concentration series, at 5 µM): -17.2% and 8.15%
- inhibition ([18]; at 0.5 µM): -15.2% (inactive) and 1.82% (inactive)
- inhibition ([18]; cisplatin combination, concentration series, at 5 µM): 1.96% and 12.2%
- inhibition ([19]; at 0.5 µM): -2.67% (inactive) and 18.6% (inactive)
- inhibition ([19]; measured here: combo with BGB IC20, at 0.5 µM): -0.687% and 1.82%
- inhibition ([19]; measured here: combo with cisplatin IC20, at 0.5 µM): -3.5% and 25%
- inhibition ([20]; at 0.5 µM): -21.1% (inactive) and -16.8% (inactive)
- inhibition ([20]; cisplatin combination, at 0.5 µM): -20.5% and -64%
- inhibition ([20]; cisplatin combination, at 5 µM): -29.9% and -19.1%
- inhibition ([20]; measured here: BGB IC40 combination 0.05 uM, at 0.05 µM): -40% and -3%
- inhibition ([20]; single agent, at 5 µM): -18% and 3.41%
- inhibition ([21]; at 0.5 µM): -19.3% (inactive) and -19.5% (inactive)
- inhibition ([21]; cisplatin combo, at 5 µM): -5.98% and -18.2%
- inhibition ([21]; measured here: BGB IC40 combination, at 0.05 µM): -15.8% and -4.12%
- inhibition [21, 32]: -25.7% and -45.6%
- inhibition ([21]; single agent, at 5 µM): -29.2% and -17.7%
- inhibition ([22]; at 0.5 µM): 8.49% (inactive) and 7.34% (inactive)
- inhibition [22, 30]: -9.33% and -2.37%
- inhibition [22, 31]: 16.1% and 10.8%
- inhibition ([22]; single agent, at 0.05 µM): 5.73% and -15.4%
- inhibition ([22]; single agent, at 5 µM): 42.8% and 34.1%
